Assay results: ChEMBL document CHEMBL4513216, “Probing the Open Global Health Chemical Diversity Library for Multistage-Active Starting Points for Next-Generation Antimalarials” (ACS Infect Dis, 2020)
Hit rate of the full screen: of about 68,000 compounds, about 2,700 (4%) showed an effect of 50% or more. The sample as a whole holds a higher share of strong results than the screen did.

What follows are compounds tested on Plasmodium berghei (assay: Screen against P. berghei liver stage (PbLuc), transformed with Luciferase, at 2uM). Settings: tested at 2 uM.
Assay type: functional, HepG2
Work on O=C(NCC(=O)N1CCc2ccccc2C1)c1cnccn1 yielded an INHIBITION of 23.94%.
CC(C)(CO)Nc1cc(-c2cn[nH]c2)ncn1 was tested, and the INHIBITION was 6.03%.
For CCCn1nccc1NC(=O)CN1CCC[C@H]1CO, the INHIBITION was 13.53%.
With Cc1cnn(CC2CCCCN2CC(=O)Nc2nncs2)c1 (configuration not stated) the INHIBITION was 23.65%.
With Cc1cnn(CC2CCCCN2CC(=O)Nc2nc(C)cs2)c1 (configuration not stated) the INHIBITION was 67.69%.
For CCCn1nccc1NC(=O)CN1CCCC1Cn1cccn1 (configuration not stated), the INHIBITION was 33.9%.
With CCCn1nccc1NC(=O)CN1CCCC1Cn1cc(C)cn1 (configuration not stated) the INHIBITION was 50.32%.
In the case of Cc1cnn(CC2CCCN2CC(=O)Nc2nc(C)cs2)c1 (configuration not stated), the INHIBITION is reported as -54.73%.
Work on Cc1cc(O)n(-c2ccccc2Cl)c(=O)c1C#N yielded an INHIBITION of 3.1%.
O=C1NCCCCC1NS(=O)(=O)N1CCCCCC1 (configuration not stated) showed an INHIBITION of -4.89%.
With CC(C)N1CC[C@H]2[C@H](C[C@@H](Cn3cncn3)N2c2nccs2)C1 the INHIBITION was 27.61%.
CN(C)C(=O)c1cccc(CN2CCOC(Cn3cncn3)C2)c1 (configuration not stated) gave an INHIBITION of 74.35%.
Cc1cnn(CC2CN(Cc3cccc(C(=O)N(C)C)c3)CCO2)c1 (configuration not stated) was tested, and the INHIBITION was 18.46%.
For Cc1ccc(-c2nnc(CN3CCOC(Cn4cccn4)C3)o2)cc1 (configuration not stated), the INHIBITION was -47.05%.
With CN(C)C(=O)c1cccc(CN2CCOC(Cn3cccn3)C2)c1 (configuration not stated) the INHIBITION was -21.39%.
CC(C)(C)c1nnc(CN2CCCC(Cn3cncn3)C2)o1 (configuration not stated) was tested, and the INHIBITION was 15.31%.
With Cc1ccc(-c2nnc(CN3CCOC(Cn4cncn4)C3)o2)cc1 (configuration not stated) the INHIBITION was 51.46%.
With Fc1ccc(-c2nnc(CN3CCOC(Cn4cncn4)C3)o2)cc1 (configuration not stated) the INHIBITION was -77.99%.
CC(C)(C)c1nnc(CN2CCOC(Cn3cncn3)C2)o1 (configuration not stated) was tested, and the INHIBITION was 62.13%.
Compound CC(C)(C)c1nnc(CN2CCOC(Cn3cccn3)C2)o1 (configuration not stated) has an INHIBITION of 11.18%.
Compound O=C1C[C@@H]2CCN(Cc3ccccc3)C[C@@H]2CCN1c1ccccc1 has an INHIBITION of 44.84%.
Compound COCC1CN(c2ccc(C#N)c(Cl)c2)CCO1 (configuration not stated) has an INHIBITION of 2.69%.
c1cc(-c2nn3c(CN4CCOCC4)nnc3s2)ccn1 was tested, and the INHIBITION was 2.88%.
Compound COCCNC(=O)N1CCN(C(C)C(=O)NC(C)C)CC1 (configuration not stated) has an INHIBITION of 21.22%.
Cc1ccsc1C(=O)N1CC(C(=O)NCC2CC2)C2(CCOCC2)C1 (configuration not stated) showed an INHIBITION of 2.41%.
Compound COCc1cnc2n1CCN(C(=O)C1=CCCCC1)C2C (configuration not stated) has an INHIBITION of 11.55%.
Cc1cc(C(=O)N2CCN(Cc3ccsc3)CC2)c(C)n1C1CC1 was tested, and the INHIBITION was 53.58%.
In the case of CC(C)[C@H]1CN(c2cnccn2)C[C@@H]1NC(=O)C1(C#N)CCOCC1, the INHIBITION is reported as 2.3%.
O=C1Nc2ccccc2CC12CCCN2Cc1ccc(F)cc1 (configuration not stated) showed an INHIBITION of -0.14%.
In the case of c1cnc(NCc2cncc3c2CCN(CC2CC2)C3)nc1, the INHIBITION is reported as 30.99%.
CCC(O)CNC(=O)c1cc(COc2ccc(OC)cc2Cl)[nH]n1 (configuration not stated) gave an INHIBITION of 52.98%.
c1ccc(CCN2CCN(c3ccc4nncn4n3)CC2)cc1 showed an INHIBITION of -2.47%.
Cn1cc(CN2CCCC(CCc3ccccc3C(F)(F)F)C2)cn1 (configuration not stated) was tested, and the INHIBITION was 24.55%.
Work on CNS(=O)(=O)c1ccc(CNC(=O)Nc2cn[nH]c2)cc1 yielded an INHIBITION of 2.07%.
Cc1nc2c(C)cccc2cc1C(=O)N1CCC2(CCNCC2)CC1 was tested, and the INHIBITION was -10.67%.
In the case of Fc1ccc(CCC2CCCN(Cc3c[nH]cn3)C2)c(F)c1 (configuration not stated), the INHIBITION is reported as -20.35%.
Cc1nc(N2CCCC2C(=O)NC(C)(C)CO)nc2ccccc12 (configuration not stated) showed an INHIBITION of 26.49%.
Work on O=C1CCCC2=C1C(c1ccccc1Cl)C1C(=O)NN=C1N2 (configuration not stated) yielded an INHIBITION of 31.66%.
Compound Nc1ncc(C(=O)N2CCC(O)(CO)CC2)c(-c2ccccc2)n1 has an INHIBITION of 32.04%.
In the case of Cc1ccc(NC(=O)CS(=O)(=O)NC2CCC(C)CC2)nc1 (configuration not stated), the INHIBITION is reported as 59.03%.
With Cc1noc([C@H]2C[C@H]3OCC[C@H]3N(Cc3cccs3)C2)n1 the INHIBITION was -27.21%.
O=C(c1ccc[nH]1)N1CCOCC2(C1)CN(c1ccccc1)C(=O)CO2 (configuration not stated) gave an INHIBITION of -15.09%.
COC1CCN(C(=O)CC(C)(C)C)CC(=O)N(C)c2ccccc21 (configuration not stated) was tested, and the INHIBITION was 51.71%.
O=C(NCc1cccnc1)[C@@H]1CC[C@@H]2[C@@H](CCN2c2ncc(F)cn2)O1 was tested, and the INHIBITION was 12.7%.
Work on c1cnc(N2C[C@H]3CCN(CCN4CCCC4)C[C@H]3C2)cn1 yielded an INHIBITION of -27.22%.
Compound OC[C@H]1CN(Cc2c(Cl)cncc2Cl)C[C@H]1CN1CCOCC1 has an INHIBITION of 14.13%.
O=C1CN(Cc2ccc3ccccc3n2)CCN1C1CCCC1 showed an INHIBITION of -34.37%.
CCN(CC)Cc1cc(C(=O)N2CCC3(CCN(C)CC3)C2)c(C)o1 was tested, and the INHIBITION was -14.17%.
CN1CCc2c(C#N)c(NCc3cccnc3)n3cnnc3c2C1 showed an INHIBITION of -48.47%.
CCCc1nn(C2CCN(C(C)C)C2=O)c(=O)o1 (configuration not stated) showed an INHIBITION of -78.95%.
With CNC(=O)NC(=O)CSC(C)c1ccccc1F (configuration not stated) the INHIBITION was 20.74%.
Cc1nc(C)n(CC2CCCN(Cc3cccc(F)c3F)C2)n1 (configuration not stated) showed an INHIBITION of 2.18%.
For COC(=O)C(NC(=O)Nc1ccc(C(C)=O)cc1)C(C)C (configuration not stated), the INHIBITION was -7.05%.
With Cn1nc(C(=O)N2CCOCC2)cc1C(=O)Nc1ccc(Cl)cc1Cl the INHIBITION was 61.02%.
For CC(SCC(=O)N(C)CC(=O)NC1CC1)c1ccccc1F (configuration not stated), the INHIBITION was -16.7%.
Work on NC1CCN(C2CCN(c3ccc(-c4ccco4)cc3)CC2)CC1 yielded an INHIBITION of 55.36%.
Work on CC(C1CC1)N(CC(=O)NC(=O)NC1CC1)C1CC1 (configuration not stated) yielded an INHIBITION of 31.39%.
CC(C)OCCSc1nnnn1C1CCOCC1 showed an INHIBITION of 17.37%.
Fc1ccc(CN2CCCn3cnc(COCC4CC4)c3C2)cc1 was tested, and the INHIBITION was 25.48%.
Compound Cc1c(Cl)cccc1N1CC(c2nnc(N)s2)CC1=O (configuration not stated) has an INHIBITION of 8.41%.
Compound CCC(C)NC(=O)NCCCn1nc2ccccn2c1=O (configuration not stated) has an INHIBITION of 55.7%.
Work on CC(C(=O)NCc1ccnc(N2CCCC2)c1)n1cccn1 (configuration not stated) yielded an INHIBITION of 17.12%.
Work on c1nc2n(n1)CC(NCc1nc(-c3ccsc3)no1)CC2 (configuration not stated) yielded an INHIBITION of -14.3%.
With COc1ccc(C(=O)N2CCCCC2c2ccccn2)c(OC)n1 (configuration not stated) the INHIBITION was 21.05%.
Compound Cc1cccc(C(=O)NC(C)CN2CCCC2=O)n1 (configuration not stated) has an INHIBITION of 5.91%.
With CN(C)c1nccc(C2CN(c3ccccc3)CCO2)n1 (configuration not stated) the INHIBITION was -39.97%.
O=C(NCc1cccnc1N1CCCCC1)c1cccs1 was tested, and the INHIBITION was -27.83%.
O=C(c1ccc(Cl)s1)N1CCCn2nc(CN3CC[C@H](F)C3)cc2C1 gave an INHIBITION of -13.81%.
With CS(=O)(=O)NCC1CCCN(C(=O)Nc2cccc3ccccc23)C1 (configuration not stated) the INHIBITION was 58.93%.
With CCc1nc(-c2ccc(NC(=O)N3CCC4(CC3)OCCO4)cc2)no1 the INHIBITION was -16.82%.
CCC1=NC(SCC(=O)c2ccc(C)cc2)c2cc(CC)sc2N1 (configuration not stated) gave an INHIBITION of 33.58%.
In the case of Cc1nc(-c2ccncc2)ncc1C(C)NC(=O)CN1CCCC1=O (configuration not stated), the INHIBITION is reported as 28.62%.
In the case of Cc1cc(-c2nnn(CCNS(C)(=O)=O)n2)ccc1F, the INHIBITION is reported as 69.72%.
Work on Cc1nc(-c2ccncc2)ncc1C(C)NC(=O)CN1CCCCC1 (configuration not stated) yielded an INHIBITION of 50.41%.
Cc1noc(CN(C)CC2CCCN(CCc3ccc(Cl)cc3)C2)n1 (configuration not stated) was tested, and the INHIBITION was 35.26%.
CNC(=O)[C@@H]1C[C@H](N)CN1S(=O)(=O)c1cc(Cl)c(Cl)s1 was tested, and the INHIBITION was 18.19%.
O=C(NCCO)c1cc(-c2ccc3c(c2)CCO3)n[nH]1 showed an INHIBITION of 51.31%.
Compound Fc1ccc(OCCNC2CCN(Cc3ccncc3)CC2)c(F)c1 has an INHIBITION of 4.19%.
For O=C(c1c[nH]c(=O)[nH]1)N1CCc2ccccc21, the INHIBITION was -63.68%.
Work on Cn1cc(CN2CCCC(CCc3c(F)cccc3F)C2)cn1 (configuration not stated) yielded an INHIBITION of 43.27%.
For NC(=O)c1nc(COc2ccc3c(c2)OCO3)no1, the INHIBITION was 54.49%.
Cc1ccc(C(=O)N2CCC3(CCN3c3ncccn3)C2)cn1 (configuration not stated) was tested, and the INHIBITION was -55.08%.
For CN1CCOC(CNCc2ccc(OCc3ccccn3)cc2)C1 (configuration not stated), the INHIBITION was -12.27%.
With Cc1nc2c(C)cccc2cc1C(=O)N1CCC2(CCN(C)CC2)C1 the INHIBITION was -30.77%.
CC(C)(C)CCN1CCN(Cn2nccc2-c2cccnc2)CC1 showed an INHIBITION of -15.83%.
N#Cc1ccc(N2CCC(OC3CCOCC3)CC2)cc1Cl showed an INHIBITION of 26.51%.
Work on Cc1ccc(CN2CC[C@H](c3nnc(COc4ccc(F)cc4)o3)C2)o1 yielded an INHIBITION of 17.76%.
CC1Cc2cc(-c3cncn3CC(=O)NC(C)(C)C)ccc2N1C (configuration not stated) gave an INHIBITION of 37.4%.
For COc1c[nH]c(C(=O)N2CCN(c3cccc(Cl)c3)CC2)cc1=O, the INHIBITION was 22.88%.
CCS(=O)(=O)CCNC(=O)[C@@]12CNC[C@@H]1CN(C1CCCC1)C2 gave an INHIBITION of -13.8%.
With O=C(NCc1nccs1)N1CCOC(c2ccccc2Cl)C1 (configuration not stated) the INHIBITION was -71.45%.
CS(=O)(=O)NC1CCN(Cc2ccc(OCc3ccccn3)cc2)CC1 showed an INHIBITION of -15.64%.
With CCCOCCN1CCC2(CC1)CC(=O)N(Cc1cc(F)cc(F)c1)C2 the INHIBITION was 7.13%.
In the case of O=C(C1CC1)N1CCC2(CC1)OCCO2, the INHIBITION is reported as 56.99%.
CCCc1nc(C)c(C(=O)NS(=O)(=O)c2cccnc2)s1 showed an INHIBITION of -25.2%.
For CCOc1cc(C(=O)N2CCCC(c3noc(CC)n3)C2)ccn1 (configuration not stated), the INHIBITION was 43.79%.
CCCN(C)c1ccc(C(=O)Nc2c(C)nn(C(C)C)c2C)cc1 showed an INHIBITION of -17.64%.
O=C(c1nc(Cc2c[nH]c3ccccc23)no1)N1CCCCC1 gave an INHIBITION of -7.02%.
With Cn1cc(C2COC3(CCN(C(=O)Cc4ccccc4)CC3)C2)cn1 (configuration not stated) the INHIBITION was 2.27%.
CNC(=O)Nc1cc(-c2ccccc2C)nn1CCO was tested, and the INHIBITION was -3.51%.
Compound Cc1nn(C)c(Cl)c1C1CCCN1Cc1nc(C2CC2)no1 (configuration not stated) has an INHIBITION of 51.94%.
CC(C1CC1)N(CC(=O)NCC(F)(F)F)C1CC1 (configuration not stated) was tested, and the INHIBITION was 54.02%.
For COCCOCC(=O)NCCCOC1CCCc2ccccc21 (configuration not stated), the INHIBITION was 12.22%.
With c1ccc([C@@H]2CN(Cc3cccnc3)C[C@H]2c2cc[nH]n2)cc1 the INHIBITION was 50.94%.
For O=C(Cc1csc(-c2ccoc2)n1)NCCC(=O)N1CCCCC1, the INHIBITION was 45.56%.
Work on O=C(O)[C@@H]1CN(C(=O)CN2Cc3ccccc3C2)C[C@H]1c1ccncc1 yielded an INHIBITION of 27.42%.
For Cc1nnc(CSCc2ccc(OCC(F)(F)F)nc2)o1, the INHIBITION was 8.78%.
